Here are results for 14 molecules from PubChem BioAssay.

Active and inactive are the calls of the source.

Assay [1] has as its system PRMT1 (protein arginine N-methyltransferase 1). In words: small molecules binding arginine methyltransferase PRMT1 – biochemical, small-molecule microarray, 635 nm fluorescence, primary screen (AID 1088).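 Note: binding of Prmt1 protein to compounds spotted on small-molecule microarray slides.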 The conditions noted are these: higher = more signal.
Assay [2] can be described thus: growth effects on S. cerevisiae YJM789 – YJM789 clinical isolate, OD600, 24 h, basal, primary screen (AID 1089).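 Note: growth of clinical yeast isolate S. cerevisiae YJM 789 seeded 1000 cells per well; test concentration not given here.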 The conditions noted are these: higher = more signal, called active from +8 up or from −8 down.
A short description of assay [3]: S. pombe growth modifiers, basal conditions – strain 972, OD600, 24 h, no modulator, primary screen (AID 1090).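 Note: basal condition with compound alone and no growth modifier present; test concentration not given here.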 The note with it: S. pombe 972 growth, higher = more signal, called active from +8 up or from −8 down.
A short description of assay [4]: budding yeast growth modifiers under rapamycin – strain BY4716, OD600, 96 h, primary screen (AID 1091). Note: test concentration not given here. The conditions noted are these: S. cerevisiae BY4716 + rapamycin, higher = more signal, called active from +8 up or from −8 down.
For assay [5], the target named is Torsin-1A-interacting protein 2 (Homo sapiens) (UniProt Q8NFQ8). In words: small molecules binding lysate-expressed LULL1 – cell lysate, human LULL1 lysate, 635/667 nm fluorescence, primary screen (AID 1092).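 Note: probe is lysate of COS7 cells overexpressing human LULL1; score merges per-feature 667 nm fluorescence with signal-to-noise.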 The note with it: small-molecule microarray, hLULL1 lysate binding, 635 nm fluorescence; higher = more signal.
A short description of assay [6]: optical density change of DRC41 E. coli – strain DRC41, OD650, 24 h, E. coli filamentation project, primary screen (AID 1093).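 Note: MC1000 strain lacking acrAB efflux and sulA so SOS filamentation is blocked; test concentration not given here.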 The note with it: E. coli DRC41 growth, higher = more signal, called active from +8 up or from −8 down.
A short description of assay [7]: probe aLefty2 binding to arrayed compounds – biochemical, biotinylated probe, 635/667 nm fluorescence, primary screen (AID 1094).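 Note: score merges spot fluorescence near 667 nm with spot signal-to-noise ratio.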 The note with it: small-molecule microarray, higher = more signal.
Assay [8] has as its system Noggin (protein binding on small-molecule microarray). In words: small molecules binding Noggin protein – biochemical, 635/667 nm fluorescence, primary screen (AID 1095).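 Note: score merges 667 nm feature fluorescence with signal to noise over triplicate slides.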 The conditions noted are these: 635 nm fluorescence, higher = more signal.
The target in assay [9] is Neurogenic locus notch homolog protein 3 (Homo sapiens) (UniProt Q9UM47). Briefly: small molecules binding NOTCH3 protein – biochemical, 635/667 nm fluorescence, primary screen (AID 1096). The conditions noted are these: small-molecule microarray, 635 nm fluorescence, higher = more signal.
The nature of assay [10]: probe aEGFR binding to arrayed compounds – biochemical, biotinylated probe, 635/667 nm fluorescence, primary screen (AID 1097).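 Note: probe is a biotinylated anti-EGFR antibody binding compounds printed on slides; score combines fluorescence near 667 nm and signal to noise of each spot.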 The note with it: small-molecule microarray, higher = more signal.

Chain of Neurogenic locus notch homolog protein 3 (Homo sapiens) (Q9UM47 whole entry, looked up): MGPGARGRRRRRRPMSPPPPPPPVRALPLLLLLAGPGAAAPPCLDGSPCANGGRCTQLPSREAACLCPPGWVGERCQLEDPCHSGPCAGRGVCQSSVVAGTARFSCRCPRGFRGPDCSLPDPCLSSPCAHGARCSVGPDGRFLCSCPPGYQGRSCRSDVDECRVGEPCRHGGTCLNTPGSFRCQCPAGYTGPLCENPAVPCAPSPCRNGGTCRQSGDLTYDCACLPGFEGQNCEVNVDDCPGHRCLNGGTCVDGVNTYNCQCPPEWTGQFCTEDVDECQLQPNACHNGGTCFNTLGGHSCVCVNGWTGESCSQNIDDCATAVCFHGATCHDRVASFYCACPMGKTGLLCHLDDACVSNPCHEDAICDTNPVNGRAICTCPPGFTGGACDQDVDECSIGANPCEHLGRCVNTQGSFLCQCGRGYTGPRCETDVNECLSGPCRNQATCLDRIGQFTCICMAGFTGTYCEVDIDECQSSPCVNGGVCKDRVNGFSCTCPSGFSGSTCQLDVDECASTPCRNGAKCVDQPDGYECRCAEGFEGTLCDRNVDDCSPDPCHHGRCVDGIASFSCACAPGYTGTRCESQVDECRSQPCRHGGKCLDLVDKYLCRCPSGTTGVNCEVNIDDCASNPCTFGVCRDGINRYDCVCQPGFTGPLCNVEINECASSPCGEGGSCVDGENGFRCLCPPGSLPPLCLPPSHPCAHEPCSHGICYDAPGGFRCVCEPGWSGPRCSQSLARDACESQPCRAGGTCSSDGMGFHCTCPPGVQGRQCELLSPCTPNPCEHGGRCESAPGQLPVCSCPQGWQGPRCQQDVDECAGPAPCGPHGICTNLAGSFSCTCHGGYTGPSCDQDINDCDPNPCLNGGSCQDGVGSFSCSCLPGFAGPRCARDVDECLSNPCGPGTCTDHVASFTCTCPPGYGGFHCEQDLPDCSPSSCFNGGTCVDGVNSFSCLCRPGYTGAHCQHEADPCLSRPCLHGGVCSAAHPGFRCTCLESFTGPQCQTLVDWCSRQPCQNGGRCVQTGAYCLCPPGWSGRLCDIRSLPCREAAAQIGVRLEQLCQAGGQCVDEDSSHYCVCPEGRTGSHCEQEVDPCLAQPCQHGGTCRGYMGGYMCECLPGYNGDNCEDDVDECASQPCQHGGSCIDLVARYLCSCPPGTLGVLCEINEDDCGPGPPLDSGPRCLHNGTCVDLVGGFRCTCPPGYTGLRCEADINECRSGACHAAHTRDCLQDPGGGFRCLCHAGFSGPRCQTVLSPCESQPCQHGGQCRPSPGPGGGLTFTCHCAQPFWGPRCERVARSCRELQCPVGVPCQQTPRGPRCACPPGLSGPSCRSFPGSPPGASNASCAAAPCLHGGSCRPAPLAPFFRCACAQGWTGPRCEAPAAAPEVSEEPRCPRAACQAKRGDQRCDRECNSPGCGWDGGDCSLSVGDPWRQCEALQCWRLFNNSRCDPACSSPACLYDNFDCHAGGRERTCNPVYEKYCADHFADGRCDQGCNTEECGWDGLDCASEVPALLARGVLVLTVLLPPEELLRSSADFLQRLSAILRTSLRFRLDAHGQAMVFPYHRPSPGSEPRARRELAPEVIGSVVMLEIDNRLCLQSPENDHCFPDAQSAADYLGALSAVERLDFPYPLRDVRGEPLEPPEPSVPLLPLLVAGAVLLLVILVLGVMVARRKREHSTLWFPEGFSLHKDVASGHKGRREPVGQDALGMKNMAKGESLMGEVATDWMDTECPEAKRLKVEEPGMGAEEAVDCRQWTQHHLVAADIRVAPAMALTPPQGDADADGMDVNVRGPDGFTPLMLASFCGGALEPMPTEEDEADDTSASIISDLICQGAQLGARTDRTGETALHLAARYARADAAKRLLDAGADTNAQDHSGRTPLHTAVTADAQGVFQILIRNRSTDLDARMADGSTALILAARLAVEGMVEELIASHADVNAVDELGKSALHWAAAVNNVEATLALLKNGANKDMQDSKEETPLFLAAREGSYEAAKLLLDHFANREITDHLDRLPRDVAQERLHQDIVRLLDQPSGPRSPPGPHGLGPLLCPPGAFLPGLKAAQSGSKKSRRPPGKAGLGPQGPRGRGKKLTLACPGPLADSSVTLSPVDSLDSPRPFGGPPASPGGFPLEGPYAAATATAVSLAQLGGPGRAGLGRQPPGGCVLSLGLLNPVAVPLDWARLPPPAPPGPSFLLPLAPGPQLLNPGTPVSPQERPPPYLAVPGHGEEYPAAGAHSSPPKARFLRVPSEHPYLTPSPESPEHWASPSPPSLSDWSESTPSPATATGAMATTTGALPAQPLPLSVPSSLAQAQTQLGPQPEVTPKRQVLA
Chain of Torsin-1A-interacting protein 2 (Homo sapiens) (Q8NFQ8 whole entry, looked up): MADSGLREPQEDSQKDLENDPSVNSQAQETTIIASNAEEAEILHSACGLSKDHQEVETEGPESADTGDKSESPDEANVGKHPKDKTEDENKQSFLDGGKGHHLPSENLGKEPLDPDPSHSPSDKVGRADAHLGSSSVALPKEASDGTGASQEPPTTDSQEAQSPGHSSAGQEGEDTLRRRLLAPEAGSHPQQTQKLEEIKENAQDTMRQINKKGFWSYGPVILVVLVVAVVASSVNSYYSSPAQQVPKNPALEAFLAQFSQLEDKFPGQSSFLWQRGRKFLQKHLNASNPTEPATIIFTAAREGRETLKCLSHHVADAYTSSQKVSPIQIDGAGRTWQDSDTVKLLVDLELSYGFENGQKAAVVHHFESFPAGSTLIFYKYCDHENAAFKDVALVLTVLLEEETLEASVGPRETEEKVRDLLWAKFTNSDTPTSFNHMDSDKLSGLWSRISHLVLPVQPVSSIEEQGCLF

Turning to `CCCCC(=C=CC[C@H](O)c1cccc(OCCO)c1)C[C@H](O)c1cc(Cl)cc(Cl)c1O`, the composite z-score is 1.53 in assay [1]; 1.81 in [5]; 0.206 in assay [7]; 0.999 in assay [8]; 0.883 in assay [9]; -0.112 in assay [10]. In addition, the z-score in assay [2] was 0.59 (inactive); in assay [3] it was -1.71 (inactive); in assay [4] it was 0.102 (inactive); in assay [6], 0.206 (inactive).

For the molecule `COc1ccc([Si](C)(C)[C@H]2[C@H](CC(=O)N3CCC[C@H]3CO)O[C@@]3(C(=O)N(C)c4c(Br)cc(C)cc43)[C@@H]2C)cc1`, the composite z-score in [1] worked out at 1.54; in assay [5], 3.42; in assay [7], 0.412; in assay [8], 2.05; in assay [9] it was 0.498; in assay [10], 0.459. For the same molecule, the z-score is -0.749 (inactive) in [2], -0.108 (inactive) in assay [3], -0.385 (inactive) in [4] and -0.2 (inactive) in assay [6].

As for `Cc1ccc(S[C@]2(C(=O)NC(C)C)CC(=O)N(Cc3ccccc3)[C@@H]2c2ccc(CO)cc2I)cc1`, the composite z-score in assay [1] was 1.46; in [5], 2.11; in assay [7], -0.102; in [8] it was -1.44; in assay [9] it was -0.332; in assay [10], -0.0146. Besides, the z-score in assay [2] is -1.12 (inactive); in assay [3], -1.15 (inactive); in assay [4] it was 0.739 (inactive); in [6], 0.301 (inactive).

For `CCCC1(C(=O)OC)C=C2C(=C(C(C)C)C(=O)C2C)CN1` (stereo not given), the composite z-score in assay [1] was -1.32; in assay [5], 0.268; in assay [7], 0.115; in assay [8] it was -0.797; in assay [9], -0.493; in assay [10], -0.146. For the same molecule, the z-score is 0.128 (inactive) in assay [2], 0.0695 (inactive) in assay [3], 0.767 (inactive) in assay [4] and -1.24 (inactive) in assay [6].

For `C=CCOC(=O)[C@H]1[C@@H]2C(=O)O[C@@H](c3ccccc3)[C@@H](c3ccccc3)N2[C@@H](c2ccc(OCCOC(=O)[C@H]3C[C@H]4C(=O)NCC(=O)N4[C@H]3c3ccc(O)cc3)cc2)[C@]12C(=O)Nc1ccccc12`, the composite z-score was found to be 1.48 in assay [1]; 2.58 in [5]; 0.0337 in [7]; 1.22 in [8]; 1.09 in assay [9]; 0.0656 in [10]. For the same molecule, the z-score in assay [2] is 1.71 (inactive); in [3], 1.61 (inactive); in [4] it was 4.1 (inactive); in assay [6], -0.0665 (inactive).

On to `COc1ccc(C(=O)Nc2ccc(CN3C(=O)[C@]4(O[C@H](CC(=O)N(CCO)Cc5ccccc5)[C@@H]([Si](C)(C)c5ccc(OC)cc5)[C@@H]4C)c4ccccc43)cc2)cc1`, for which the composite z-score in assay [1] was 1.54; in assay [5], 2.03; in [7], -0.235; in assay [8], 1.08; in assay [9] it was 0.565; in assay [10] it was -0.096. Also, the z-score in assay [2] was 0.517 (inactive); in assay [3], 1.03 (inactive); in [4] it was 3.41 (inactive); in [6], 1.6 (inactive).

`COc1ccc(C(O)C2C=CC3C(=O)N(C)C(=O)C3N2Nc2ccccc2)cc1` (stereo not given): the composite z-score in assay [1] is 1.29; in assay [5] it was 3.3; in assay [7], 0.156; in assay [8], -0.357; in assay [9], 1.06; in assay [10], 0.147. Besides, the z-score in assay [2] is -0.0991 (inactive); in assay [3], -0.546 (inactive); in assay [4], 0.695 (inactive); in assay [6], -0.238 (inactive).

As for `COC(=O)[C@@]1(Cc2ccc(F)cc2)[C@H]2c3cc(C(=O)N(C)C)n(Cc4ccsc4Br)c3C[C@H]2CN1C(=O)c1ccccc1`, the composite z-score in [1] is -0.291; in [5], 3.64; in assay [7] it was 1.38; in assay [8], -0.322; in assay [9] it was 1.08; in [10], 1.06. Besides, the z-score is 0.232 (inactive) in [2], 0.168 (inactive) in [3], 1.37 (inactive) in assay [4] and -1.32 (inactive) in [6].

With `C=C(/C=C\CNS(=O)(=O)c1ccc(C)cc1)[C@H](O)[C@H]1CCCN1S(=O)(=O)c1ccccc1[N+](=O)[O-]`, the composite z-score in assay [1] was -0.196; in [5] it was 0.782; in [7], -0.139; in assay [8], 0.177; in assay [9], 0.221; in assay [10], -0.0567. The z-score is 1.89 (inactive) in [2], 1.09 (inactive) in assay [3], 35.1 (active) in assay [4] and 0.753 (inactive) in [6].

On to `COC(=O)C(CC#Cc1ccc2c(c1)[C@]1(C(=O)N2)[C@H](c2ccccc2OCCO)N2[C@H](c3ccccc3)[C@H](c3ccccc3)OC(=O)[C@H]2[C@@H]1C(=O)N1CCN(c2ncccn2)CC1)C(=O)OC`, for which the composite z-score in assay [1] was 1.51; in assay [5], 2.15; in assay [7] it was -0.107; in assay [8], 1.71; in assay [9], 1.09; in [10], -0.0982. In addition, the z-score in assay [2] is 2.61 (inactive); in [3], 1.28 (inactive); in assay [4], 6.83 (inactive); in assay [6], 0.173 (inactive).

For the molecule `CN1C(=O)C2C=CC(C(O)COCc3ccccc3)N(Nc3ccc([N+](=O)[O-])cc3[N+](=O)[O-])C2C1=O` (stereo not given), the composite z-score in [1] is 0.332; in [5], 1.78; in assay [7], 0.229; in [8], -0.39; in assay [9], -0.282; in assay [10], -0.146. Besides, the z-score in assay [2] is 0.629 (inactive); in [3], -1.58 (inactive); in [4], 0.308 (inactive); in assay [6], -0.278 (inactive).

Regarding `COc1cccc(C)c1NC(=O)O[C@H]1[C@H](OC(=O)Nc2ccccc2)[C@@H](OC(=O)Nc2ccccc2)[C@@H](OC)O[C@@H]1CO`, the composite z-score in [1] worked out at 1.56; in assay [5] it was 3.36; in assay [7], 0.0321; in assay [8], 0.902; in assay [9], 1.12; in assay [10], 0.0182. For the same molecule, the z-score was 1.52 (inactive) in assay [2], 0.176 (inactive) in assay [3], 4.1 (inactive) in [4] and -0.93 (inactive) in assay [6].

Regarding `COC(=O)[C@@]1(Cc2ccc(F)cc2)[C@H]2c3cc(C(=O)N4CCCC4)n(Cc4ccc(C(F)(F)F)nc4)c3C[C@H]2CN1C(=O)c1ccccc1`, the composite z-score in assay [1] is 0.428; in [5] it was 2.29; in assay [7], 0.67; in assay [8], 0.373; in assay [9] it was 1.03; in assay [10], 0.188. In addition, the z-score in assay [2] is -0.368 (inactive); in assay [3], 1.17 (inactive); in assay [4] it was 3.82 (inactive); in assay [6], -0.293 (inactive).

As for `COc1c(C)cc(-c2nc(-c3ccccc3)c3c(c2C)CO[Si]3(C(C)C)C(C)C)cc1C`, the composite z-score in assay [1] was 0.114; in assay [5] it was 0.254; in assay [7], 0.074; in assay [8], 0.323; in assay [9], 0.566; in [10] it was -0.0068. Besides, the z-score was 0.687 (inactive) in [2], 0.104 (inactive) in [3], -0.191 (inactive) in [4] and -1.59 (inactive) in assay [6].
